Test results reported in PubChem BioAssay (Tox21).
Records with an inconclusive call do not appear. The source made the active and inactive calls. Calls follow the shape of the dose curve; as a rule, active = well fitted curve in the direction sought with a large enough effect in the repeat runs; inconclusive = weak or mixed curves; inactive = no such curve, though single readings can be large; an effect the other way counts as inactive or inconclusive.

Tests used:
[1] = qHTS assay to identify small molecule agonists of the RXR signaling pathway - cell viability counter screen (AID 1159529);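 also: HEK 293T cells carrying an RXR-alpha UAS beta-lactamase reporter; nearly all actives have a fitted effect of over 50% in size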
Method in brief: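 Viability read-out for the RXR-alpha agonist qHTS: luminescent CellTiter-Glo signal after 30 min at RT. HEK 293T bla reporter cells, 2% charcoal-stripped FBS, 16 hr compound incubation; tetraoctyl ammonium bromide as cytotoxic control.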

[2] = qHTS assay to identify small molecule antagonists of the retinoic acid receptor (RAR) signaling pathway (AID 1159552; also: nearly all actives have a fitted effect of over 50% in size)
Method in brief: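 Using a RARE-driven luciferase construct in C3RL4 cells, retinol at 1 uM final provided the agonist stimulus while compounds were co-applied. After 6 hours at 37 C, luminescence was recorded to flag inhibitors of retinol signaling.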

[3] = qHTS assay to identify small molecule antagonists of the estrogen related receptor (ERR) signaling pathway from Tox21 library - cell viability counter screen (AID 1224834); also: nearly all actives have a fitted effect of over 30% in size
Method in brief: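 Seeded ERR cells were rested 6 h at 37 C/5% CO2 before compounds, positive and negative controls or DMSO were added. Incubation continued for 17.5 h, and viability was then quantified by CellTiter-Fluor fluorescence.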

[4] = target: Luciferin 4-monooxygenase (Photinus pyralis) (UniProt P08659); experiment: qHTS assay to identify small molecule inhibitors of firefly luciferase (AID 1224835); also: nearly all actives have a fitted effect of over 25% in size
Method in brief: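 Quantitative HTS format; KM concentrations of both substrates. Purified P. pyralis FLuc activity quantified from luminescence images.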

[5] = qHTS assay to identify small molecule agonists of the constitutive androstane receptor (CAR) signaling pathway - cell viability counter screen (AID 1224836); also: nearly all actives have a fitted effect of over 45% in size
Method in brief: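 Multiplexed viability check: HepG2-CYP2B6-hCAR cells, 15-point compound dosing, 0.75 uM PK11195 final, 23 h at 37 C, CellTiter-Fluor fluorescence.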

[6] = qHTS assay to identify small molecule antagonists of the constitutive androstane receptor (CAR) signaling pathway - cell viability counter screen (AID 1224837); also: nearly all actives have a fitted effect of over 45% in size
Method in brief: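 To flag cytotoxic false antagonists, HepG2 hCAR/CYP2B6-2.2kb cells were treated 23 hr with 15-concentration compound series and 50 nM CITCO at 37 C/5% CO2; CellTiter-Fluor fluorescence was the measured end point.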

[7] = target: Nuclear receptor subfamily 1 group I member 3 (Homo sapiens) (UniProt Q14994); experiment: qHTS assay to identify small molecule antagonists of the constitutive androstane receptor (CAR) signaling pathway (AID 1224838);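 also: HepG2 cells stably expressing hCAR with CYP2B6 luciferase reporter stimulated by CITCO; nearly all actives have a fitted effect of over 40% in size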
Method in brief: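 Human hepatoma HepG2 cells expressing hCAR and a CYP2B6 promoter (2.2 kb) luciferase construct; compound titration (15 points) with 50 nM CITCO final, 24 h at 37 C/5% CO2; luminescence via ONE-Glo after 30 min at room temperature.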

[8] = target: Nuclear receptor subfamily 1 group I member 3 (Homo sapiens) (UniProt Q14994); experiment: qHTS assay to identify small molecule agonists of the constitutive androstane receptor (CAR) signaling pathway (AID 1224839);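 also: HepG2 cells stably carrying human CAR and a CYP2B6 luciferase reporter; nearly all actives have a fitted effect of over 15% in size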
Method in brief: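 Using human hepatoma HepG2 cells engineered with hCAR and a CYP2B6-2.2kb reporter, 15-concentration compound series were incubated 24 h alongside PK11195 at 0.75 uM final, with luminescence quantified afterwards.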

[9] = qHTS assay to identify small molecule agonists of the retinoic acid receptor (RAR) signaling pathway (AID 1159553); conditions: C3RL4 RARE luciferase reporter, agonist, 6 h; activation: at 73.3 µM (top of the series)
Method in brief: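 6 hr compound exposure (DMSO vehicle) of overnight-plated C3RL4 RARE-luc cells at 37 C; luminescence quantified after 30 min RT with luciferase reagent.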
% is scaled to controls: 0 for no effect and ±100 for the full control effect.

Sequence of Luciferin 4-monooxygenase (Photinus pyralis) (P08659 whole entry, looked up): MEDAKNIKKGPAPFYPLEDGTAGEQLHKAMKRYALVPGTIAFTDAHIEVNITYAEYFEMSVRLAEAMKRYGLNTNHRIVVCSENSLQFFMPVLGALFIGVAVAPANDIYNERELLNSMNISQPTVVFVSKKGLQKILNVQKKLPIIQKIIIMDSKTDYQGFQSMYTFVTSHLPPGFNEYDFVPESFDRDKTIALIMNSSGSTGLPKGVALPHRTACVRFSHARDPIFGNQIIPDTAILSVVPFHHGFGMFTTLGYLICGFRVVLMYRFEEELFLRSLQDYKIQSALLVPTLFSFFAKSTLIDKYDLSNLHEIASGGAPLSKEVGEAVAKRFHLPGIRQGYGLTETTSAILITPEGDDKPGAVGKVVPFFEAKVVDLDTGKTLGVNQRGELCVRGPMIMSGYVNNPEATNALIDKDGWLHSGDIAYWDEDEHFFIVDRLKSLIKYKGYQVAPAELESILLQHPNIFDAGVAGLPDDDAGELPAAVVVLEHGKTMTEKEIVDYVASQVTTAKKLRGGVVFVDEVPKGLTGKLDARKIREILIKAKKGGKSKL
Sequence of Nuclear receptor subfamily 1 group I member 3 (Homo sapiens) (Q14994 whole entry, looked up): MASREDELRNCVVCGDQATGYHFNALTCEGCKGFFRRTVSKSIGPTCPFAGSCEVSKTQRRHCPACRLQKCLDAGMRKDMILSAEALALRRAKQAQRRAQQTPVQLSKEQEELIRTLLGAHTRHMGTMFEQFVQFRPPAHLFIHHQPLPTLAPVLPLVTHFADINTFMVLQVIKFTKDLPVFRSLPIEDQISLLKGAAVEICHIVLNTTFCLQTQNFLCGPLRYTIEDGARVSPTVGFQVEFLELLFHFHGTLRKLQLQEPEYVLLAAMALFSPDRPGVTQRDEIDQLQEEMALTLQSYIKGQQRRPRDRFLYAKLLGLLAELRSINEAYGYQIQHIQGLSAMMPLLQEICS

CCCCOC(=O)[C@@H](C)Oc1ccc(Oc2ccc(C(F)(F)F)cn2)cc1
inactive: outcome [1] | Potency [2] | Potency [3] | Potency [4] | outcome [5] | Potency [6] | Potency [7] | Potency [8]

O=C1OC(=O)c2ccccc21
inactive: outcome [1] | Potency [2] | Potency [9] | Potency [3] | Potency [4] | outcome [5] | Potency [6]

Cc1ccccc1N1CCN(CCc2nnc3n2CCCC3)CC1
inactive: outcome [1] | Potency [2] | Potency [9] | Potency [3] | Potency [4] | outcome [5] | Potency [6]

NS(=O)(=O)c1ccc(Cl)c(S(N)(=O)=O)c1
inactive: outcome [1] | Potency [9] | Potency [3] | Potency [4] | outcome [5] | Potency [6]

CCS(=O)(=O)CCn1c([N+](=O)[O-])cnc1C
inactive: outcome [1] | Potency [2] | Potency [9] | Potency [3] | Potency [4] | outcome [5] | Potency [6] | Potency [7]

NCCc1ccn[nH]1
inactive: outcome [1] | Potency [9] | Potency [3] | Potency [4] | outcome [5] | Potency [6]

CCCCOC(=O)C(=O)OCCCC
inactive: outcome [1] | Potency [2] | Potency [9] | Potency [3] | outcome [5] | Potency [6] | Potency [7] | Potency [8]

NS(=O)(=O)c1ccccc1OC(F)(F)F
inactive: outcome [1] | Potency [2] | Potency [3] | Potency [4] | outcome [5] | Potency [6]

C=C[Si](C)(C)O[Si](C)(C)C=C
inactive: outcome [1] | Potency [9] | Potency [3] | Potency [4] | outcome [5] | Potency [6]

Cc1cc(C)cc([N+](=O)[O-])c1
inactive: outcome [1] | Potency [2] | Potency [9] | Potency [3] | Potency [4] | outcome [5] | Potency [6]

O=c1[nH]c(=O)c2[nH]c(=O)[nH]c2[nH]1
inactive: activity change, negative = cytotoxicity [1] 9.18% [at 6.97 µM] | activity, negative = inhibition [2] 2.16% [at 8.39 µM] | activation [9] 0.0515% [at 8.36 µM] | viability change, negative = cytotoxic [3] -1.5% [at 8.39 µM] | activity change, negative = inhibition [4] -3.23% [at 10.5 µM] | viability change, negative = cytotoxic [5] -1.86% [at 8.39 µM] | activity change, negative = cytotoxicity [6] -10.7% [at 8.39 µM]

CC(C)(c1ccc(Oc2ccc3c(c2)C(=O)OC3=O)cc1)c1ccc(Oc2ccc3c(c2)C(=O)OC3=O)cc1
inactive: outcome [1] | Potency [3] | outcome [5] | Potency [6] | Potency [7] | Potency [8]

CC1CCC(C(C)(C)S)C(=O)C1 (stereo unspecified)
inactive: outcome [1] | Potency [2] | Potency [3] | Potency [4] | outcome [5] | Potency [6]

NC(=O)C1(N2CCCCC2)CCN(CCCC(=O)c2ccc(F)cc2)CC1
inactive: outcome [1] | Potency [2] | Potency [9] | Potency [3] | Potency [4] | outcome [5] | Potency [6]

COc1cc2c(Nc3ccc(Br)cc3F)ncnc2cc1OCC1CCN(C)CC1
inactive: outcome [1] | Potency [2] | Potency [3] | Potency [4] | outcome [5] | Potency [6] | Potency [7] | Potency [8]

C[Si]1(C)N[Si](C)(C)N[Si](C)(C)N1
inactive: outcome [1] | Potency [2] | Potency [9] | Potency [3] | Potency [4] | outcome [5] | Potency [6] | Potency [7] | Potency [8]

CCOC(=O)C(=O)c1csc(NC=O)n1
inactive: outcome [1] | Potency [2] | Potency [9] | Potency [3] | Potency [4] | outcome [5] | Potency [6]

Nc1cc(C(=O)O)ccc1Cl
inactive: outcome [1] | Potency [2] | Potency [9] | Potency [3] | Potency [4] | outcome [5] | Potency [6]

CCCCCCCCCCCCCCCC(=O)NCCO
inactive: outcome [1] | Potency [2] | Potency [9] | Potency [3] | Potency [4] | outcome [5] | Potency [6] | Potency [7]

N#CCCOCCOCCC#N
inactive: outcome [1] | Potency [2] | Potency [9] | Potency [3] | Potency [4] | outcome [5] | Potency [6]

Oc1ccccc1Cc1ccccc1O
inactive: outcome [1] | Potency [3] | Potency [4] | outcome [5] | Potency [6] | Potency [7]

O=S(=O)(O)c1cc(O)ccc1O
inactive: outcome [1] | Potency [2] | Potency [3] | Potency [4] | outcome [5] | Potency [6]

O=S(=O)(O)CCO
inactive: outcome [1] | Potency [2] | Potency [3] | Potency [4] | outcome [5] | Potency [6]

CCCCC/C=C/CC(=O)OC
inactive: outcome [1] | Potency [2] | Potency [3] | Potency [4] | outcome [5] | Potency [6]

Cc1c(C(C)C)c(=O)n(-c2ccccc2)n1C
inactive: outcome [1] | Potency [2] | Potency [9] | Potency [3] | Potency [4] | outcome [5] | Potency [6] | Potency [7]

Cc1nc2ccccc2c(=O)o1
inactive: outcome [1] | Potency [2] | Potency [9] | Potency [3] | Potency [4] | outcome [5] | Potency [6] | Potency [7]

O=[Si]=O
inactive: outcome [1] | Potency [2] | Potency [3] | Potency [4] | outcome [5] | Potency [6]

CCCCC[Si](OCC)(OCC)OCC
inactive: outcome [1] | Potency [2] | Potency [9] | Potency [3] | Potency [4] | outcome [5] | Potency [6]

O=CO
inactive: activity change, negative = cytotoxicity [1] 0.323% [at 6.97 µM] | activation [9] -3.33% [at 8.36 µM] | viability change, negative = cytotoxic [3] -0.634% [at 8.39 µM] | viability change, negative = cytotoxic [5] 2.87% [at 8.39 µM] | activity change, negative = cytotoxicity [6] -0.437% [at 8.39 µM] | activity, negative = inhibition [7] -2.01% [at 8.39 µM] | activation [8] -3.71% [at 8.39 µM]

O=C(O)C(=O)Nc1cccc(-c2nn[nH]n2)c1
inactive: outcome [1] | Potency [2] | Potency [9] | Potency [3] | Potency [4] | outcome [5] | Potency [6] | Potency [8]

CCCOC(=O)CCCCC(=O)OCCC
inactive: outcome [1] | Potency [2] | Potency [9] | Potency [3] | Potency [4] | outcome [5] | Potency [6]

CN(C)CCOCCN(C)CCO
inactive: outcome [1] | Potency [2] | Potency [9] | Potency [3] | Potency [4] | outcome [5] | Potency [6]

COCCOCCOCCOC
inactive: outcome [1] | Potency [2] | Potency [9] | Potency [3] | Potency [4] | outcome [5] | Potency [6]

Cc1nc(C)nc(N2C[C@@H](C)N(c3ccnc([C@@H](C)O)n3)[C@@H](C)C2)n1
inactive: outcome [1] | Potency [2] | Potency [9] | Potency [3] | Potency [4] | outcome [5] | Potency [6]

CN[C@@H]1[C@@H](O)[C@@H](O[C@@H]2[C@H](O)[C@H](O[C@H]3OC(CN)=CC[C@H]3N)[C@@H](N)C[C@H]2N)OCC1(C)O (stereo partly specified)
inactive: outcome [1] | Potency [3] | Potency [4]

CCC(C)N (stereo unspecified)
inactive: outcome [1] | Potency [9] | Potency [3] | Potency [4] | outcome [5] | Potency [6]
